According to PubChem BioAssay (NCI):
The panel holds about 83,000 compounds, 20% with a hit somewhere; the sample as a whole holds those more often.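 In brief: 96-well plates, 48 h treatment, single concentration, percent growth endpoint.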 Calls of active or inactive are those of the source. Rule for the calls: active = growth percent below 10; inactive = the rest.

Legend:
Assay in all cases: NCI-60 one-dose screen, 48 h (100 = growth as untreated, 0 = no growth, -100 = all killed)
Settings in all cases: 10 µM unless noted
RPMI-8226 leukemia = system: RPMI-8226 leukemia
OVCAR-8 ovarian = system: OVCAR-8 ovarian
OVCAR-5 ovarian = system: OVCAR-5 ovarian
OVCAR-4 ovarian = system: OVCAR-4 ovarian
IGROV1 ovarian = system: IGROV1 ovarian
OVCAR-3 ovarian = system: OVCAR-3 ovarian
HS 578T breast = system: HS 578T breast
NCI/ADR-RES ovarian = system: NCI/ADR-RES ovarian
T-47D breast = system: T-47D breast
SK-OV-3 ovarian = system: SK-OV-3 ovarian

Measured: growth

COc1cc(/C=C2\CN(C)C/C(=C\c3cc(CN4CCOCC4)c(O)c(OC)c3)C2=O)cc(CN2CCOCC2)c1O
inactive: RPMI-8226 leukemia 47.7% | OVCAR-8 ovarian 20.1% | OVCAR-5 ovarian 88.7% | OVCAR-4 ovarian 58.9% | IGROV1 ovarian 57.8% | OVCAR-3 ovarian 22.2% | HS 578T breast 83.1% | NCI/ADR-RES ovarian 94.7% | T-47D breast 84.5%

CC(C)c1ccc(S(=O)(=O)NC(=O)NC2CCCC2)cc1
inactive: RPMI-8226 leukemia 105% | OVCAR-8 ovarian 98.5% | OVCAR-5 ovarian 97.4% | OVCAR-4 ovarian 97.2% | IGROV1 ovarian 105% | OVCAR-3 ovarian 110% | HS 578T breast 103% | NCI/ADR-RES ovarian 105% | T-47D breast 98.9%

O=C(Cn1cc(COc2ncnc3c2cnn3-c2ccccc2)nn1)Nc1cccc2ccccc12
inactive: RPMI-8226 leukemia 93.7% | OVCAR-8 ovarian 87.9% | OVCAR-5 ovarian 98.4% | OVCAR-4 ovarian 76.9% | IGROV1 ovarian 102% | OVCAR-3 ovarian 109% | HS 578T breast 85.1% | NCI/ADR-RES ovarian 94.8% | T-47D breast 87.1%

CC(=O)O[C@@H]1/C=C/C(=O)N[C@@H](C)CCC/C=C/[C@@H]2CCC[C@H]21
inactive: RPMI-8226 leukemia 87.5% | OVCAR-8 ovarian 99.4% | OVCAR-5 ovarian 87.8% | OVCAR-4 ovarian 109% | SK-OV-3 ovarian 103% | OVCAR-3 ovarian 106% | HS 578T breast 133% | NCI/ADR-RES ovarian 101% | T-47D breast 98.6%

COc1cc2nc(NC3CCC3)nc(NC3CCN(C(C)C)CC3)c2cc1OC
active: RPMI-8226 leukemia -7.43% | T-47D breast -7.17%
inactive: OVCAR-8 ovarian 58.2% | OVCAR-5 ovarian 97.2% | OVCAR-4 ovarian 62.5% | IGROV1 ovarian 75.1% | OVCAR-3 ovarian 85.7% | HS 578T breast 66.2% | NCI/ADR-RES ovarian 96.9%

CCCCC1COc2cccc3c2N1C=C/C3=C\C(=O)N(C)c1ccccc1 (stereo not drawn)
inactive: OVCAR-8 ovarian 52.9% | OVCAR-5 ovarian 83.9% | OVCAR-4 ovarian 50.7% | IGROV1 ovarian 56.1% | OVCAR-3 ovarian 49.2% | HS 578T breast 78.4% | NCI/ADR-RES ovarian 86.4% | T-47D breast 41.6%
active: RPMI-8226 leukemia 7.39%

COc1cccc(C(=O)Cn2cc(/C=C(\C#N)S(=O)(=O)c3ccccc3)c3ccccc32)c1
inactive: RPMI-8226 leukemia 72.2% | OVCAR-8 ovarian 89.3% | OVCAR-5 ovarian 47.9% | OVCAR-4 ovarian 95.6% | SK-OV-3 ovarian 85% | OVCAR-3 ovarian 103% | HS 578T breast 106% | NCI/ADR-RES ovarian 90.6% | T-47D breast 91.6%

COc1cccc2c1C=C1CCCCC3=Cc4c(OC)cccc4OC13O2
inactive: RPMI-8226 leukemia 42.6% | OVCAR-8 ovarian 53.1% | OVCAR-5 ovarian 63.9% | OVCAR-4 ovarian 57.7% | IGROV1 ovarian 57.5% | OVCAR-3 ovarian 14.2% | HS 578T breast 42.8% | NCI/ADR-RES ovarian 16.5%

COc1cc(/C=C/C(=O)c2ccc(Nc3nc(NCCO)nc(N4CCOCC4)n3)cc2)cc(OC)c1OC
active: RPMI-8226 leukemia -21% | OVCAR-3 ovarian 2.88% | HS 578T breast 9.53%
inactive: OVCAR-8 ovarian 11.6% | OVCAR-5 ovarian 34% | OVCAR-4 ovarian 23.9% | IGROV1 ovarian 20.6% | NCI/ADR-RES ovarian 53.7%

O=C1/C(=C/c2ccc(O)cc2)COc2ccc(O)cc21
inactive: OVCAR-8 ovarian 108% | OVCAR-5 ovarian 104% | OVCAR-4 ovarian 102% | IGROV1 ovarian 97.3% | OVCAR-3 ovarian 108% | HS 578T breast 98.5% | NCI/ADR-RES ovarian 98.7% | T-47D breast 103%
active: RPMI-8226 leukemia 8.89%

COC(=O)c1c2c(c(C)[n+]([O-])c1C)C(=O)C(NCc1ccc(Br)cc1)=CC2=O
active: OVCAR-8 ovarian 4.52% | OVCAR-4 ovarian -27% | IGROV1 ovarian 5.51% | OVCAR-3 ovarian -21.5% | NCI/ADR-RES ovarian -3.23%
inactive: RPMI-8226 leukemia 47.6% | OVCAR-5 ovarian 69.1% | HS 578T breast 82.4%

O=C1Nc2ccccc2/C1=C/c1ccc[nH]1
active: T-47D breast -24.3%
inactive: RPMI-8226 leukemia 97.6% | OVCAR-8 ovarian 92.8% | OVCAR-5 ovarian 78.7% | OVCAR-4 ovarian 29.8% | IGROV1 ovarian 49.7% | OVCAR-3 ovarian 81.7% | HS 578T breast 86.6% | NCI/ADR-RES ovarian 99.9%

O=c1oc2ccc(F)cc2c(=O)n1-c1ccc(Br)cc1F
active: RPMI-8226 leukemia -22.3% | OVCAR-8 ovarian 8.64% | OVCAR-3 ovarian 5.94% | HS 578T breast -3.75% | NCI/ADR-RES ovarian 6.34% | T-47D breast -12.3%
inactive: OVCAR-5 ovarian 21.8% | OVCAR-4 ovarian 11.9% | IGROV1 ovarian 17%

Nc1nc2c(ncn2[C@@H]2O[C@H](CS)[C@@H](O)[C@H]2O)c(=O)[nH]1
inactive: RPMI-8226 leukemia 94.9% | OVCAR-8 ovarian 99.2% | OVCAR-5 ovarian 93.3% | OVCAR-4 ovarian 99.1% | IGROV1 ovarian 103% | OVCAR-3 ovarian 104% | HS 578T breast 99.6% | NCI/ADR-RES ovarian 104% | T-47D breast 107%

CCN1C(=O)N(CC)C2C1NC(=S)N2/N=C/C=C/c1ccccc1OC (stereo not drawn)
active: NCI/ADR-RES ovarian 6.29%
inactive: RPMI-8226 leukemia 16.5% | OVCAR-8 ovarian 14.8% | OVCAR-5 ovarian 45.2% | OVCAR-4 ovarian 53.5% | IGROV1 ovarian 31.2% | OVCAR-3 ovarian 16.6% | HS 578T breast 40.3% | T-47D breast 65.9%

Cc1c(-c2noc(-c3ccc([N+](=O)[O-])cc3)n2)no[n+]1[O-]
inactive: RPMI-8226 leukemia 93.3% | OVCAR-8 ovarian 107% | OVCAR-5 ovarian 104% | OVCAR-4 ovarian 102% | IGROV1 ovarian 89.4% | OVCAR-3 ovarian 94.4% | HS 578T breast 104% | NCI/ADR-RES ovarian 96.2% | T-47D breast 104%

COc1cc([C@@H]2NC(=O)NC(C)=C2C(=O)Nc2nc(-c3ccc(Cl)cc3)cs2)ccc1O
inactive: RPMI-8226 leukemia 111% | OVCAR-8 ovarian 102% | OVCAR-5 ovarian 100% | OVCAR-4 ovarian 90.5% | IGROV1 ovarian 96.6% | OVCAR-3 ovarian 111% | HS 578T breast 101% | NCI/ADR-RES ovarian 97.2% | T-47D breast 77.1%

Cc1ccc2cccc(Oc3ccc(Nc4ncnc5onc(-c6ccccc6)c45)cc3)c2n1
inactive: RPMI-8226 leukemia 111% | OVCAR-8 ovarian 91% | OVCAR-5 ovarian 94.6% | OVCAR-4 ovarian 71.9% | IGROV1 ovarian 77.2% | OVCAR-3 ovarian 93.8% | HS 578T breast 89.4% | NCI/ADR-RES ovarian 87.3% | T-47D breast 65.2%

Cc1c(-c2csc(-n3nc(C(F)(F)F)cc3C(F)(F)F)n2)no[n+]1[O-]
inactive: RPMI-8226 leukemia 97.2% | OVCAR-8 ovarian 99.2% | OVCAR-5 ovarian 99.2% | OVCAR-4 ovarian 87.4% | IGROV1 ovarian 102% | OVCAR-3 ovarian 114% | HS 578T breast 98.2% | NCI/ADR-RES ovarian 105% | T-47D breast 87.5%

CNCCNc1nc2ccccc2c2c(=O)c3cccc(OC)c3sc12
active: RPMI-8226 leukemia -31.4%
inactive: OVCAR-8 ovarian 23.7% | OVCAR-5 ovarian 47.3% | OVCAR-4 ovarian 22.8% | IGROV1 ovarian 29.7% | OVCAR-3 ovarian 29.4% | HS 578T breast 40.8% | NCI/ADR-RES ovarian 37.5% | T-47D breast 54.4%

O=C(/C=C/c1ccc(Cl)cc1)c1ccc(Nc2nc(NCCO)nc(N3CCOCC3)n2)cc1
inactive: RPMI-8226 leukemia 12.3% | OVCAR-8 ovarian 83.6% | OVCAR-5 ovarian 101% | OVCAR-4 ovarian 93% | IGROV1 ovarian 84% | OVCAR-3 ovarian 63.1% | HS 578T breast 90.7% | NCI/ADR-RES ovarian 88.9% | T-47D breast 67.1%

COc1cccc(/C(C#N)=C/c2nc3c(N4CCOCC4)nc(Cl)nc3n2C)c1
inactive: NCI/ADR-RES ovarian 25.9%
active: RPMI-8226 leukemia -23.5% | OVCAR-8 ovarian 9.5% | OVCAR-5 ovarian -37.6% | OVCAR-4 ovarian -65.9% | IGROV1 ovarian -29.8% | OVCAR-3 ovarian -78.7% | HS 578T breast -7.18% | T-47D breast -44.5%

O=S(=O)(Nc1ncccn1)c1ccc(NC2Nc3nc4ccccc4nc3S2)cc1 (stereo not drawn)
inactive: RPMI-8226 leukemia 99% | OVCAR-8 ovarian 98.8% | OVCAR-5 ovarian 96.4% | OVCAR-4 ovarian 102% | IGROV1 ovarian 96.3% | OVCAR-3 ovarian 109% | HS 578T breast 95.9% | NCI/ADR-RES ovarian 99.6% | T-47D breast 101%

COC(=O)/C(CCC=C(C)C)=C1\[C@@H](OC(C)=O)C[C@@]2(C)[C@H]1C[C@@H](O)[C@H]1[C@@]3(C)CC[C@H](NCCO)[C@@H](C)[C@@H]3CC[C@@]12C
inactive: RPMI-8226 leukemia 101% | OVCAR-8 ovarian 101% | OVCAR-5 ovarian 104% | OVCAR-4 ovarian 107% | IGROV1 ovarian 99.4% | OVCAR-3 ovarian 105% | HS 578T breast 93.3% | NCI/ADR-RES ovarian 101% | T-47D breast 103%

COc1ccccc1C1=C(Br)C(=O)c2nc(C)ccc2C1=O
inactive: RPMI-8226 leukemia 104% | OVCAR-8 ovarian 96.8% | OVCAR-5 ovarian 110% | OVCAR-4 ovarian 97.8% | IGROV1 ovarian 97.3% | OVCAR-3 ovarian 81% | HS 578T breast 104% | NCI/ADR-RES ovarian 107% | T-47D breast 69.6%

COc1ccc(Nc2nc(N/N=C/c3ccc(O)cc3)nc(Nc3ccc([N+](=O)[O-])cc3)n2)cc1
inactive: RPMI-8226 leukemia 99.7% | OVCAR-8 ovarian 100% | OVCAR-5 ovarian 109% | OVCAR-4 ovarian 111% | IGROV1 ovarian 121% | OVCAR-3 ovarian 124% | HS 578T breast 110% | NCI/ADR-RES ovarian 109% | T-47D breast 109%

CC(=O)c1ccc(Nc2nc(NCCO)nc(Nc3ccc(Cl)cc3)n2)cc1
inactive: RPMI-8226 leukemia 89.5% | OVCAR-8 ovarian 93.4% | OVCAR-5 ovarian 96.1% | OVCAR-4 ovarian 95.7% | IGROV1 ovarian 98.7% | OVCAR-3 ovarian 95.5% | HS 578T breast 87.2% | NCI/ADR-RES ovarian 91.9% | T-47D breast 79.9%

O=C(NCc1ccccc1)C1CN(c2ccc(Cl)cc2)N(c2ccc(Cl)cc2)C1=O (stereo not drawn)
inactive: RPMI-8226 leukemia 85.5% | OVCAR-8 ovarian 86.5% | OVCAR-5 ovarian 95.2% | OVCAR-4 ovarian 88.3% | IGROV1 ovarian 92.1% | OVCAR-3 ovarian 51.7% | HS 578T breast 74.7% | NCI/ADR-RES ovarian 69.9% | T-47D breast 63.9%

O=C1CCC(N2C(=O)c3cccc(NCCCCCCOc4ccc(Nc5nccc(Nc6ccccc6)n5)cc4)c3C2=O)C(=O)N1 (stereo not drawn)
inactive: RPMI-8226 leukemia 38.5% | OVCAR-8 ovarian 77.8% | OVCAR-5 ovarian 109% | OVCAR-4 ovarian 64.6% | IGROV1 ovarian 72.5% | OVCAR-3 ovarian 78.8% | HS 578T breast 98.2% | NCI/ADR-RES ovarian 79.2% | T-47D breast 39.5%
